From PubChem
Only some compounds are listed: those with a hit (about 14% of all), similar ones and a draw of the others.
HCMV antiviral: qHTS Assay for inhibitors of the human cytomegalovirus (HCMV); HFF cells, HCMV-luciferase reporter, 72 h; stronger effect = lower value; AID 1259415, 2018; 410,000 compounds, 4.5% hits; activity change, negative = inhibition, % at 57.5 µM; in the data active = activity change below about -60%; inconclusive = no clear call, values can overlap the other calls; inactive = above about -39%
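After 16 h attachment at 37C, HFF cells received test compound and HCMV-luciferase (1 PFU/cell); reporter luminescence read 72 h later, data normalized against buffer-only and known inhibitor Salinomycin.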
Pf growth 96h: Primary qHTS for delayed death inhibitors of the malarial parasite plastid, 96 hour incubation; P. falciparum luciferase reporter growth, 96 h; Potency, µM (top dose mostly 28.7 µM), without a hit: top-dose activity change, negative = inhibition, hits mostly inhibitors; 320,000 compounds, 6.9% hits; AID 504834, 2011; also: potency is read from the fitted curve at half-maximal effect
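Parasite growth measured via integrated firefly luciferase reporter in P. falciparum. Infected erythrocytes at 2% hematocrit, 0.05% parasitemia final were treated 96 hours at 37 C under 5% CO2, and luminescence was read.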
HCV inhibitor: qHTS Assay for Inhibitors of Hepatitis C Virus (HCV). Huh7.5.1 HCVcc-Cre infection, luciferase reporter, 44 h. Potency, µM (top dose mostly 41.8 µM), for the others: top-dose activity change, negative = inhibition, actives largely listed as inhibitors. 340,000 compounds, 3.4% hits; also: potency is read from the fitted curve at half-maximal effect
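HCVcc-Cre virus at an moi near 0.5 was added right after compound to cells cultured 4 h from seeding (1,000 cells/well). Luciferase activity was determined 44 h later, 15 min after substrate addition at RT.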
Pf growth 48h: Primary qHTS for delayed death inhibitors of the malarial parasite plastid, 48 hour incubation; Potency, µM (titrated, usually from 28.7 µM), without a hit: top-dose activity change, negative = inhibition, usual class: inhibitors; P. falciparum luciferase growth in erythrocytes, 48 h; 310,000 compounds, 5.9% hits; also: potency is read from the fitted curve at half-maximal effect
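Parasite viability was followed by luminescence of a genomically integrated firefly luciferase. Cultures held 0.1% parasitemia at 2% hematocrit (final), incubated under 5% CO2 at 37 C.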
MARV entry inh: qHTS for inhibitors of binding or entry into cells for Marburg Virus; Potency, µM (series often up to 37.8 µM), for inactives: at the highest dose activity change, negative = inhibition, actives largely listed as inhibitors; 300,000 compounds, 1.8% hits; AID 540276, 2011; Marburg virus pseudotyped entry inhibition, cell reporter; calls by dose curve; tested in HEK293 cells; also: potency is read from the fitted curve at half-maximal effect
LASV entry inh: qHTS for Inhibitors of binding or entry into cells for Lassa Virus. Lassa virus pseudotype entry inhibition, cell reporter. Potency, µM (titrated, usually from 37.9 µM), for the others: top-dose activity change, negative = inhibition, most hits filed as inhibitors. 300,000 compounds, 1.2% hits; calls by dose curve; tested in HEK293 cells; also: potency is read from the fitted curve at half-maximal effect; nearly all actives have a fitted effect of over 50% in size
Active calls of the source: *; ? = inconclusive; nt = not tested or not shown; + = active, no number; [ ] = another dose, or the depositor's remark. Unless noted, calls follow the shape of the dose curve; as a rule, active = well fitted inhibition curve with a large enough effect; inconclusive = small, poorly fitted or top-dose-only effect, or another doubt; inactive = no such curve, though single readings can be large or run the other way. % is scaled to controls: 0 for no effect and ±100 for the full control effect.

SMILES | HCMV antiviral | Pf growth 96h | HCV inhibitor | Pf growth 48h | MARV entry inh | LASV entry inh
Cc1cc(F)ccc1NC(=O)c1c(C)oc2c1C1=NCCN1C=N2 | 3 | nt | nt | nt | nt | 0%[46.1 µM]
Cc1ccc(C(=O)c2ccccc2C(=O)OCC(=O)Nc2ccc(SC(F)F)cc2)cc1 | -34 | 5% | ? | 12% | ? | 11µM*
COc1cc(NC(=O)c2cc3cccc(OC)c3o2)cc(C(=O)Nc2cccc(C(F)(F)F)c2)c1 | 38 | 10µM* | ? | 13µM* | nt | nt
Cc1nc(N)sc1C(=O)N/N=C/c1ccccc1[N+](=O)[O-] | 83 | 2% | nt | 162% | nt | nt
O=C(O)CC1S/C(=N/N=C/c2ccccn2)NC1=O (stereo not drawn) | 0 | ? | 17% | 5.2µM* | nt | nt
COc1cccc(/C=N/NC(=O)c2nc(-c3ccccc3)cc(-c3ccccc3)n2)c1O | -97* | 2% | 17% | 5% | ? | ?
COC(=O)c1cc(=O)nc(NN=Cc2ccccc2O)s1 | -26 | nt | nt | nt | nt | nt
N#Cc1nc(-c2cccc3ccccc23)oc1NCCN1CCOCC1 | 39 | 23% | ? | -13% | 5% | 27%
CC(C)N(Cc1nc(-c2ccc(Cl)cc2)no1)C(=O)c1cccs1 | -60* | -5% | ? | -10% | ? | 0%
O=C(CSc1nnc(-c2ccccc2Cl)o1)N1CCCc2ccccc21 | -25 | nt | nt | nt | -8%[46.1 µM] | 1%[46.1 µM]
COc1ccc(C=CC2=C[C@]3(C)C[C@]2(C)[C@H](c2ccc(OC)cc2)CC3=O)cc1 | nt | nt | nt | nt | 4%[14.2 µM] | nt
CC(=O)Nc1ccc(S(=O)(=O)Nc2cc(-c3cn4ccccc4n3)ccc2C)cc1 | 19 | nt | nt | nt | 4%[46.1 µM] | ?
O=C(NC(=S)Nc1ccc(F)cc1)c1ccc2c(c1)OCCO2 | -34 | ? | ? | 132% | ? | 13µM*
CC1CCC(NC(=O)C2CCN(c3nc4ccccc4s3)CC2)CC1 (stereo not drawn) | 11 | 20% | 10µM* | -13% | -16%[46.1 µM] | ?
CCOC(=O)CCc1c(C)c2ccc(OCC(=O)N(CC)CC)c(C)c2oc1=O | 4 | nt | ? | 10µM* | 13% | 13%
O=C(NNC(=S)Nc1ccccc1)c1cc(-c2cccnc2)nc2ccccc12 | -6 | 1.2µM* | 8% | ? | 4% | 0%
COc1ccc(C2CCCN2C(=S)Nc2ccccc2C)cc1OC (stereo not drawn) | -25 | ? | -8% | 9.3µM* | ? | -1%[46.1 µM]
O=C(O)c1ccccc1C(=O)Nc1cccc([N+](=O)[O-])c1 | 61 | 14% | 10% | ? | nt | nt
CC(C)(C)OC(=O)N1CCC[C@H]1C(=O)N/N=C/c1ccc2ncccc2c1 | 34 | 12µM* | -6% | ? | 29% | 18%
CCOC(=O)C1CCCN(S(=O)(=O)c2ccc(S(N)(=O)=O)cc2)C1 (stereo not drawn) | -34 | -24% | ? | ? | ? | -14%[46.1 µM]
Nc1cc(=O)[nH]c(SCC(=O)N2CCN(S(=O)(=O)c3ccc4ccccc4c3)CC2)n1 | 4 | -16% | 9% | 10% | ? | 2%
COC(=O)CS(=O)(=O)c1nc2ccccc2nc1N1CCCCC1 | -66* | nt | nt | nt | -29%[46.1 µM] | 20%[46.1 µM]
Cc1cccc(-n2c(C)cc(/C=N\NC(=O)c3ccco3)c2C)c1 | -35 | 13% | ? | 8.3µM* | 5% | -28%
COc1ccc(S(=O)(=O)NC2CCCCC2)cc1-n1cnnn1 | 11 | 2.6µM* | 17% | 0% | 14%[46.1 µM] | -6%
C#CCN1Cc2ccccc2Oc2cc(Br)ccc2S1(=O)=O | -30 | nt | ? | nt | nt | ?
SMILES | HCMV antiviral | Pf growth 96h | HCV inhibitor | Pf growth 48h | MARV entry inh | LASV entry inh
CCc1nc2ccc(C(=O)NCc3cccs3)cn2c1N(CC)CCOC | -4 | nt | nt | nt | nt | nt
CCC(C)(C)NC(=O)C(c1ccc(OC)cc1)N(C(=O)CCC(=O)Nc1cc(C)on1)c1cccc(F)c1 (stereo not drawn) | 1 | ? | ? | ? | ? | 7.1µM*
C[C@]12CC[C@@H]3c4ccc(O)cc4C[C@@H](CCCCCCCCCS(=O)CCCC(F)(F)C(F)(F)F)[C@H]3[C@@H]1CC[C@@H]2O (stereo partly drawn) | nt | nt | nt | nt | ? | 3.3µM*
Cc1cc(Nc2ccccc2)nc(NCc2ccccc2)n1 | -66* | ? | ? | 0.59µM* | ? | ?
O=C(Nc1ccncc1)c1cc2ccccc2cc1O | -36 | 8.3µM* | ? | ? | ? | ?
O=C(Nc1ccccc1C(=O)NC1CCCCC1)c1ccccc1 | -5 | 6.6µM* | -28% | ? | nt | nt
CCc1ccccc1NC(=S)N1CCN(c2ccccn2)CC1 | -102* | 28% | 5% | 10% | 0% | ?
CCOC(=O)Cc1ccc(Nc2nc(NCc3cccs3)nc3ccsc23)cc1 | -3 | nt | nt | nt | nt | nt
O=C1NC(=Nc2ccc(F)cc2)SC1Cc1ccc(F)cc1 (stereo not drawn) | -31 | 8.3µM* | 4% | 9.3µM* | 28%[46.1 µM] | -13%[46.1 µM]
COc1cccc(C(=O)NCC(=O)OCc2cc(=O)n3c(C)csc3n2)c1 | 29 | nt | nt | nt | nt | 8%[46.1 µM]
CSc1ncccc1C(=O)N1CCN(S(=O)(=O)c2ccc3ccccc3c2)CC1 | -83* | ? | ? | ? | nt | nt
Cc1cc2c(nc1C)CCCN2C[C@@H](C)O/N=C1/[C@H]2CCn3c(=O)n(-c4ccccc4)c(=O)n3[C@H]2[C@H](O)[C@@H]2O[C@H]12 | nt | 13µM* | ? | ? | -39% | -10%
O=C(CN1CCCN(Cc2ccc(F)cc2)S1(=O)=O)NC1CCCC1 | -15 | ? | -5% | ? | nt | nt
COCCN1C(=O)C2=C(C1=O)C1N(C)c3ccccc3[C@@]13C[C@@H](CO)N(S(=O)(=O)c1ccc(OC)cc1)C3=N2 (stereo partly drawn) | nt | nt | nt | nt | -3%[14.2 µM] | nt
FC(F)(F)c1cc(CCN2CCNC[C@H]2Cc2cccc3ccccc23)cc(C(F)(F)F)c1 | -80* | ? | ? | ? | nt | nt
Cn1c2ccccc2c2cnn(CC(=O)NCCCN3CCCCC3)c(=O)c21 | 27 | nt | nt | nt | -2%[46.1 µM] | 7%[46.1 µM]
COc1ccc(Cl)c2sc(N(Cc3cccnc3)C(C)=O)nc12 | -24 | ? | 13µM* | -4% | 8%[46.1 µM] | ?
Cc1cc2c(cc1C)C(c1ccccc1OC(C)C)CC(=O)N2 (stereo not drawn) | 18 | ? | 8.9µM* | ? | 1µM* | ?
O=Cc1s/c(=N\S(=O)(=O)c2ccccc2)n(CCCCl)c1Cl | -108* | 1% | 4.5µM* | 4% | ? | ?
CC(C)(C)N1C(=O)[C@H]2[C@@H](c3ccc(Br)cc3)N3C(=O)N(c4ccccc4)C(=O)[C@@]3(C)[C@H]2C1=O | -13 | 13µM* | 22% | ? | nt | nt
O=C1c2ccccc2-c2n[nH]c(=O)c3ccc(N4CCCCC4)c1c23 | -62* | -16% | 11µM* | -24% | -26%[46.1 µM] | -27%
CCCCCCOC(=O)Cc1c(C)nc(-c2ccccc2)[nH]c1=O | 5 | ? | 8% | 2.3µM* | -3% | 7%
